{
  "source": "PubChem BioAssay",
  "note": "Results with a measured potency or affinity are listed apart. Results filed as inconclusive are left out. Values without a mark were called inactive.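 How the source made its calls: active means signal-lowering compounds whose fitted half-maximal concentration is at or below twice the top tested dose in every run; inconclusive means runs disagree, flat 30 to 70% inhibition, or poor curve fit; inactive means the rest.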",
  "data": [
    {"test": "CMV-driven luciferase expression suppression in HEK293 – cell-based, luminescence, dry powder, counter-screen for Pax8 inhibitor project, dose response (AID 743020);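 further: HEK293 cells stably expressing the CMV luciferase reporter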", "conditions": "HEK293 CMV-luciferase reporter, SteadyGlo luminescence, 24 h; series mostly up to 35 µM; activity change, negative = inhibition: at the top concentration", "values": [
      {"smiles": "C[C@@H]1CCCCO[C@H](CN(C)C(=O)Cc2ccccc2)[C@@H](C)CN([C@@H](C)CO)C(=O)c2cc(NC(=O)Nc3ccc(C(F)(F)F)cc3)ccc2O1", "activity change, negative = inhibition": "2.22%"},
      {"smiles": "O=S(=O)(c1ccccc1F)N1CC[C@@H]2[C@H]1c1cc(-c3cccc(F)c3)ccc1N[C@@H]2CO", "activity change, negative = inhibition": "-15.9%"},
      {"smiles": "Cc1ccc(S(=O)(=O)Nc2ccc3c(c2)C(=O)N([C@@H](C)CO)C[C@@H](C)[C@H](CN(C)Cc2ccc(C(F)(F)F)cc2)OCCCC[C@H](C)O3)cc1", "activity change, negative = inhibition": "-1.94%"},
      {"smiles": "O=C(Nc1ccc(F)cc1)N1CCCCN2[C@@H](CO)[C@@H](c3ccc(C#Cc4ccccc4)cc3)[C@@H]2C1", "activity change, negative = inhibition": "-7.29%"},
      {"smiles": "COc1ccc(CN(C)C[C@H]2OCCCC[C@@H](C)Oc3ccc(NC(=O)Nc4ccc(F)cc4)cc3C(=O)N([C@@H](C)CO)C[C@@H]2C)cc1", "activity change, negative = inhibition": "-6.14%"},
      {"smiles": "C[C@@H]1CN([C@H](C)CO)C(=O)c2cc(NC(=O)Nc3ccc(C(F)(F)F)cc3)ccc2O[C@@H](C)CCCCO[C@@H]1CN(C)C(=O)c1ccccc1", "activity change, negative = inhibition": "-1.18%"},
      {"smiles": "C[C@H]1CCCCO[C@H](CN(C)C(=O)C2CCCCC2)[C@@H](C)CN([C@@H](C)CO)C(=O)c2cc(NC(=O)Nc3ccc(F)cc3)ccc2O1", "activity change, negative = inhibition": "-19.8%"},
      {"smiles": "COc1ccc(S(=O)(=O)Nc2ccc3c(c2)C(=O)N([C@H](C)CO)C[C@H](C)[C@H](CN(C)Cc2ccc(C(F)(F)F)cc2)OCCCC[C@H](C)O3)cc1", "activity change, negative = inhibition": "-1.6%"},
      {"smiles": "COc1cc(/C=C2\\SC(=S)N(CCC(=O)N3CCCCC3)C2=O)cc(OC)c1OC", "activity change, negative = inhibition": "-10.4%"},
      {"smiles": "C[C@@H]1CN([C@H](C)CO)C(=O)c2cc(NC(=O)NC3CCCCC3)ccc2O[C@@H](C)CCCCO[C@H]1CN(C)Cc1ccc(C(F)(F)F)cc1", "activity change, negative = inhibition": "-2.26%"},
      {"smiles": "Cc1ccc(-c2csc(NC3OC(=O)c4ccccc43)n2)cc1", "note": "(stereo unspecified)", "activity change, negative = inhibition": "4.13%"},
      {"smiles": "Cc1nc(SCC(=O)Nc2nc3ccccc3s2)c(C#N)c(C)c1C", "activity change, negative = inhibition": "-23.8%"},
      {"smiles": "COc1cccc(S(=O)(=O)N2C[C@@H]3N[C@H](C2)C3c2ccc(/C=C/c3ccccc3)cc2)c1", "note": "(stereo partly specified)", "activity change, negative = inhibition": "11.5%"},
      {"smiles": "CN1c2ccc(-c3ccccc3)cc2[C@H]2[C@H](CCN2C(=O)NC2CCCCC2)[C@@H]1CO", "activity change, negative = inhibition": "-8.33%"},
      {"smiles": "COc1ccc(S(=O)(=O)N(C)C[C@H]2OCCCC[C@H](C)Oc3ccc(NS(=O)(=O)c4ccc(F)cc4)cc3C(=O)N([C@@H](C)CO)C[C@@H]2C)cc1", "activity change, negative = inhibition": "-23.7%"},
      {"smiles": "CO[C@@H]1CN(C)C(=O)c2cc(NC(=O)c3ccc(-c4ccccc4)cc3)ccc2OC[C@H](C)NC[C@H]1C", "activity change, negative = inhibition": "-3.6% [at 30 µM]"},
      {"smiles": "Cc1noc(C)c1S(=O)(=O)Nc1ccc2c(c1)C(=O)N([C@H](C)CO)C[C@H](C)[C@@H](CN(C)C(=O)Nc1ccc(C(F)(F)F)cc1)OCCCC[C@H](C)O2", "activity change, negative = inhibition": "-2.52%"},
      {"smiles": "Cc1ccc(S(=O)(=O)N(C)C[C@@H]2Oc3cc(C#Cc4ccncc4)ccc3S(=O)(=O)N([C@H](C)CO)C[C@H]2C)cc1", "activity change, negative = inhibition": "-4.95%"},
      {"smiles": "Cc1ccc2cccc(NS(=O)(=O)c3ccccc3)c2n1", "activity change, negative = inhibition": "-5.83%"},
      {"smiles": "O=C1/C(=C/c2ccccc2F)SC(=S)N1CC(=O)N1CCCCC1c1cccnc1", "note": "(stereo unspecified)", "activity change, negative = inhibition": "-11%"},
      {"smiles": "O=C(/C=C/c1ccccc1)Nc1cccc(C(=O)O)c1", "activity change, negative = inhibition": "-22.2%"},
      {"smiles": "O=C(NCCc1ccccc1)c1ccc2c(c1)OCCCO2", "activity change, negative = inhibition": "-21.7%"},
      {"smiles": "Cc1ccccc1S(=O)(=O)N1CC[C@@H]2[C@H](CO)Nc3ccc(-c4cccc(F)c4)cc3[C@@H]21", "activity change, negative = inhibition": "-16.3%"},
      {"smiles": "C[C@H](CO)N1C[C@H](C)[C@@H](CN(C)C(=O)C2CCCCC2)OCCCC[C@H](C)Oc2ccc(NS(=O)(=O)c3ccc(Cl)cc3)cc2C1=O", "activity change, negative = inhibition": "-2.98%"},
      {"smiles": "Cc1cc(C)c2sc(NNC(=O)c3ccc(S(=O)(=O)N4CCc5ccccc5C4)cc3)nc2c1", "activity change, negative = inhibition": "-10%"},
      {"smiles": "Cc1ccc(S(=O)(=O)Nc2ccc3c(c2)CC(=O)N([C@@H](C)CO)C[C@H](C)[C@@H](CN(C)C(=O)Nc2ccc(C(F)(F)F)cc2)O3)cc1", "activity change, negative = inhibition": "3.9%"},
      {"smiles": "CN(C)CCN(C(=O)/C=C/c1cccs1)c1nc2c(F)cc(F)cc2s1", "activity change, negative = inhibition": "143%"},
      {"smiles": "C[C@H](CO)N1C[C@H](C)[C@@H](CN(C)Cc2ccc(Cl)c(Cl)c2)Oc2ccc(NS(=O)(=O)c3ccccc3)cc2CC1=O", "activity change, negative = inhibition": "-6.19%"},
      {"smiles": "Cc1ccc(S(=O)(=O)Nc2ccc3c(c2)nc(CCN2CCCC2)n3C)cc1", "activity change, negative = inhibition": "-3.04%"},
      {"smiles": "C[C@@H]1CN([C@H](C)CO)C(=O)c2cc(NC(=O)Nc3ccccc3)ccc2O[C@@H](C)CCCCO[C@@H]1CN(C)Cc1ccc(C(F)(F)F)cc1", "activity change, negative = inhibition": "-0.728%"},
      {"smiles": "Cc1ccc(S(=O)(=O)N(C)C[C@@H]2Oc3cc(C#Cc4ccncc4)ccc3S(=O)(=O)N([C@H](C)CO)C[C@@H]2C)cc1", "activity change, negative = inhibition": "6.19%"},
      {"smiles": "CC(C)CC#Cc1ccc2c(c1)O[C@H](CN(C)Cc1ccc(C(=O)O)cc1)[C@@H](C)CN([C@H](C)CO)S2(=O)=O", "activity change, negative = inhibition": "17.9%"},
      {"smiles": "Cc1cc(NC(=O)CCCS(=O)(=O)c2nc(-c3cccs3)cc(C(F)(F)F)n2)no1", "activity change, negative = inhibition": "19.2%"},
      {"smiles": "COc1ccccc1C#Cc1ccc2c(c1)O[C@H](CN(C)Cc1cccnc1)[C@H](C)CN([C@@H](C)CO)S2(=O)=O", "activity change, negative = inhibition": "-0.026%"},
      {"smiles": "C[C@@H]1CCCCO[C@H](CN(C)Cc2ccc(C(F)(F)F)cc2)[C@H](C)CN([C@@H](C)CO)C(=O)c2cc(NS(=O)(=O)c3ccc(F)cc3)ccc2O1", "activity change, negative = inhibition": "-7.76%"},
      {"smiles": "CC(=O)Nc1ccc(S(=O)(=O)c2ccnc3cc(Cl)ccc23)cc1", "activity change, negative = inhibition": "2.2%"}
    ]}
  ]
}
